Bioassay records (PubChem BioAssay)
A selection: hits, their analogues and other compounds. The true share with any hit is near 21%.
Pf growth 48h: inhibits P. falciparum growth in the first generation, 48 h; 310,000 compounds, 5.9% hits; P. falciparum luciferase growth in erythrocytes, 48 h; Potency, µM (series often up to 28.7 µM), for inactives: top-dose activity change, negative = inhibition, most hits filed as inhibitors; also: potency is read from the fitted curve at half-maximal effect; % is scaled to controls: 0 for no effect and ±100 for the full control effect
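Luciferase-expressing P. falciparum in infected erythrocytes (2% hematocrit, 0.1% parasitemia final) in RPMI 1640/0.5% Albumax were exposed to compound for 48 hours at 37 C, 5% CO2; growth read as luminescence.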
Pf growth 96h: P. falciparum growth inhibition at 96 hours | P. falciparum luciferase reporter growth, 96 h | Potency, µM (doses to about 28.7 µM), for inactives: at the highest dose activity change, negative = inhibition, hits mostly inhibitors | 320,000 compounds, 6.9% hits; also: potency is read from the fitted curve at half-maximal effect; % is scaled to controls: 0 for no effect and ±100 for the full control effect
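Delayed-death screen, second-generation endpoint: infected erythrocytes, 2% hematocrit, 0.05% parasitemia final; 96 hours at 37 C, 5% CO2; luciferase detection reagent; luminescence decrease equals reduced growth.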
Cycloheximide cs: counter-screen for Shiga toxin inhibitors: cycloheximide protein synthesis inhibition; AID 2314; max response, %; cell reporter, cycloheximide protein synthesis inhibition counterscreen; 300,000 compounds, 12% hits; in the data active = max response mostly above about 13%, no sharp cut-off; inactive = mostly below about 14%; also: read at 38.3 µM for the half of the compounds with a filed dose; 0% is about no effect
Shiga inhibitor: inhibitors of Shiga toxin in Vero cells; inhibition, % at 38.7 µM; Vero cells, Shiga toxin protein synthesis inhibition reporter; 290,000 compounds, 9.2% hits; in the data active = inhibition mostly above about 28%, no sharp cut-off; inactive = mostly below about 43%; also: 0% is about no effect
AMA1 RON2 block: inhibitors of Plasmodium falciparum AMA1-RON2 interaction. Potency, µM (doses to about 58.2 µM), inactives show at the highest dose activity change, negative = inhibition, usual class: inhibitors. 360,000 compounds, 0.2% hits. AlphaScreen AMA1-biotinylated RON2 peptide binding;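 also: potency is read from the fitted curve at half-maximal effect; 0% = vehicle wells and -100% = peptide control; nearly all actives have a fitted effect of over 45% in size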
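AMA1 (3D7) with his tag at 25 nM final met compounds first, then biotinylated RON2 peptide at 25 nM; detection used donor plus acceptor beads, 10 µg/mL apiece, read by AlphaScreen after 30 min at room temperature.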
HCV inh: inhibitors of hepatitis C virus infection | Huh7.5.1 HCVcc-Cre infection, luciferase reporter, 44 h | 340,000 compounds, 3.4% hits | Potency, µM (series often up to 41.8 µM), without a hit: top-dose activity change, negative = inhibition, usual class: inhibitors; also: potency is read from the fitted curve at half-maximal effect; % is scaled to controls: 0 for no effect and ±100 for the full control effect
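Cells seeded at 1,000/well and cultured 4 h, then compounds added followed by HCVcc-Cre virus (~0.5 moi). After 44 h further culture, luciferase substrate was added, plates held 15 min at room temperature, and luminescence read for 15 sec.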
* marks the source's active call; other numbers are inactive results; [ ] = dose if it differs, or a comment. Unless noted, calls follow the shape of the dose curve; as a rule, active = well fitted curve in the direction sought with a large enough effect; inconclusive = small, poorly fitted or top-dose-only effect, or another doubt; inactive = no such curve, though single readings can be large; an effect the other way counts as inactive or inconclusive.

`O=C(Cn1c2ccccc2c(=O)c2ccccc21)Nc1cccc(F)c1` gave Pf growth 48h 15µM*, Pf growth 96h inconclusive, Cycloheximide cs 0, Shiga inhibitor -10, AMA1 RON2 block 13% and HCV inh -13%.
CCc1nc(Nc2cccc(OC)c2)c2oc3ccccc3c2n1 was read as Pf growth 48h inconclusive, Pf growth 96h inconclusive, Cycloheximide cs 22*, Shiga inhibitor 27, AMA1 RON2 block 3% and HCV inh inconclusive.
For CSc1ccc(CN2CCN(C(=O)Cc3ccccc3)CC2)cc1 the results were AMA1 RON2 block inconclusive and HCV inh -3%.
`COc1cc(C(CCN2CCN(c3ccccc3)CC2)c2c(OC)cc(OC)c3c(C)cc(=O)oc23)cc(OC)c1OC` (centres undefined) gave Pf growth 48h 2.6µM*, Pf growth 96h 3.7µM*, Cycloheximide cs 11, Shiga inhibitor 3, AMA1 RON2 block inconclusive and HCV inh 4µM*.
O=C(Nc1cccc(C(F)(F)F)c1)c1cc(-c2cccs2)on1 was read as Pf growth 48h 60%, Pf growth 96h inconclusive, Cycloheximide cs 23*, Shiga inhibitor 12, AMA1 RON2 block 34% and HCV inh -3%.
For Cc1nc(-c2ccc(Cl)cc2)sc1C1(C)CC(c2cccc(F)c2)=NO1 (centres undefined) the results were Pf growth 48h 77%, Pf growth 96h 65%, Cycloheximide cs 28*, Shiga inhibitor 52*, AMA1 RON2 block 4% and HCV inh 22%[8.37 µM].
Screening CCOC(=O)N1CCC(NC(=O)c2cc(C(=O)NC3CCN(Cc4ccccc4)CC3)ccc2CO)CC1 returned Pf growth 48h 16%, Pf growth 96h 10µM*, Cycloheximide cs -2, Shiga inhibitor 27, AMA1 RON2 block 35% and HCV inh 10%.
`O=C(NNc1nc2ccccc2s1)c1ccccc1F` gave Pf growth 48h 8%, Pf growth 96h -26%, Cycloheximide cs 29*, Shiga inhibitor 59*, AMA1 RON2 block 35% and HCV inh 10%.
Screening CC(=O)NCCn1c(SCC(=O)NC2CCCCC2)nc2ccccc2c1=O returned Pf growth 48h -11%, Pf growth 96h inconclusive, Cycloheximide cs -2, Shiga inhibitor -3, AMA1 RON2 block -3% and HCV inh 5%.
COc1ccc(C2=Nc3nc(-c4ccccc4)cn3C(c3ccc(OC)cc3)C2)cc1 (centres undefined) was read as Pf growth 48h 2.9µM*, Pf growth 96h inconclusive, Cycloheximide cs 9, Shiga inhibitor 46, AMA1 RON2 block 14% and HCV inh -10%.
`CC[C@H](C)[C@H](NC(N)=O)C(=O)Nc1ccccc1F` gave Pf growth 48h -28%, Pf growth 96h 2%, Cycloheximide cs 10, Shiga inhibitor 3, AMA1 RON2 block -2% and HCV inh 24%.
Screening CC(C)c1cc(C(=O)N2CCN(C(c3ccccc3)c3ccccc3)CC2)no1 returned Pf growth 48h 9.3µM*, Cycloheximide cs 29*, Shiga inhibitor 32*, AMA1 RON2 block 3% and HCV inh inconclusive.
O=C(c1cc(S(=O)(=O)NCc2ccco2)ccc1Br)N1CCOCC1 was read as Pf growth 48h -27%, Pf growth 96h inconclusive, AMA1 RON2 block -6% and HCV inh 1%.
For S=C(N/N=C/c1ccco1)NC1CC2CCC1C2 (centres undefined) the results were Pf growth 96h 5.2µM*, Cycloheximide cs 44*, Shiga inhibitor 73*, AMA1 RON2 block 73% and HCV inh inconclusive.
Screening CCN(CC(=O)Nc1c(F)cccc1F)C(=O)CN(C)S(=O)(=O)c1ccc(F)cc1 returned Pf growth 48h inconclusive, Pf growth 96h 26%, AMA1 RON2 block 7% and HCV inh 5%.
For CCOC(=O)CNC(=S)N(CCCN1CCN(C)CC1)Cc1cccs1 the results were Pf growth 48h 5%, Pf growth 96h 28%, Cycloheximide cs 3, Shiga inhibitor 33, AMA1 RON2 block 0% and HCV inh 14%.
O=C(O)c1ccc(S(=O)(=O)N[C@H](Cc2c[nH]c3ccccc23)C(=O)O)cc1 was read as Pf growth 48h 13%, Pf growth 96h 8%, Cycloheximide cs -2 and Shiga inhibitor -7.
For CC(=O)c1cc2c(cc1F)C(C)(C)CCC2(C)C the results were AMA1 RON2 block -12% and HCV inh -3%.
For CN(c1ccccc1)c1nc(N)c([N+](=O)[O-])c(N2CCCC2)n1 the results were Pf growth 48h 36%, Pf growth 96h 69%, Cycloheximide cs 37*, Shiga inhibitor 81*, AMA1 RON2 block -13% and HCV inh inconclusive.
Cc1cc(C)n2nc(C(=O)Nc3ccc(S(=O)(=O)N4CCCC4)cc3)nc2n1 was read as Pf growth 48h 128%, Pf growth 96h 2.3µM*, Cycloheximide cs 2, Shiga inhibitor 2, AMA1 RON2 block 10% and HCV inh inconclusive.
Cc1cc(C)nc(SCC(=O)N(C)CC(=O)Nc2c(Cl)cccc2Cl)n1 was read as Pf growth 48h 17%, Pf growth 96h 10%, AMA1 RON2 block -14% and HCV inh -8%.
`COc1cccc(CN(C)C(=O)COc2cccc3c2OC(C)(C)C3)c1OC` gave AMA1 RON2 block -10% and HCV inh 7%.
Screening Cc1ccccc1NC(=O)Cc1nc(COC(=O)c2cccc(O)c2)cs1 returned Pf growth 48h inconclusive, Pf growth 96h -48%, AMA1 RON2 block -4% and HCV inh inconclusive.
`CCOC(=O)c1c(NC(=O)CN2C(=O)NC3(CCCCC3C)C2=O)sc(C)c1C` (centres undefined) gave Pf growth 48h -20%, Pf growth 96h inconclusive, Cycloheximide cs -3, Shiga inhibitor -3, AMA1 RON2 block -15% and HCV inh -27%.
`Nc1ccc(-c2cnc[nH]2)cc1[N+](=O)[O-]` gave Pf growth 48h 64%, Pf growth 96h 51%, Cycloheximide cs 12*, Shiga inhibitor 26, AMA1 RON2 block inconclusive and HCV inh -1%.
`CC(O)(c1ccc(F)c(F)c1)c1nc(-c2ccc(S(C)(=O)=O)cc2)cs1` (centres undefined) gave AMA1 RON2 block 3%.
O=C(Nc1ccc2c(c1)OCCO2)C(CCc1ccccc1)N(Cc1ccccc1)Cc1ccccc1 (centres undefined) was read as AMA1 RON2 block -14%.
Screening CCCc1cc(C(=O)NNC(=S)NCC2CCCO2)cs1 (centres undefined) returned Pf growth 48h 15%, Pf growth 96h -26%, Cycloheximide cs 14*, Shiga inhibitor 6, AMA1 RON2 block 29% and HCV inh 36%.
Cc1ccc2c(C)c(C(=O)N3CCCC(C(N)=O)C3)oc2c1C (centres undefined) was read as Pf growth 48h 49%, Pf growth 96h inconclusive, Cycloheximide cs 27*, Shiga inhibitor 72*, AMA1 RON2 block 4% and HCV inh -5%.
Screening COc1ccc(NC(=O)Cn2ncn3nc(-c4ccc(OC)cc4)cc3c2=O)cc1 returned Pf growth 48h 42%, Pf growth 96h 2%, Cycloheximide cs -3, Shiga inhibitor 1, AMA1 RON2 block 2% and HCV inh inconclusive.
